This is part of a sample that, as a whole, favours compounds with a hit. Of some 83,000 tested, about 20% had one in any assay.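 How to read the values: 0–100, growth inhibition (40 = 60% inhibited); 0, no net growth; -100 to 0, cell death (-40 = 40% of starting cells died; -100 = all dead).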 Activity calls are given as the source filed them. The calls were made as follows: active = growth percent below 10; inactive = the rest.
How the values were obtained:
Assay in all cases: NCI-60 one-dose screen, 48 h (100 = growth as untreated, 0 = no growth, -100 = all killed)
Conditions in all cases: 10 µM unless noted
HCT-15 colon = system: HCT-15 colon
HT29 colon = system: HT29 colon
SNB-75 CNS = system: SNB-75 CNS
SNB-19 CNS = system: SNB-19 CNS
U251 CNS = system: U251 CNS
PC-3 prostate = system: PC-3 prostate
SK-MEL-5 melanoma = system: SK-MEL-5 melanoma
UACC-62 melanoma = system: UACC-62 melanoma
LOX IMVI melanoma = system: LOX IMVI melanoma
SK-MEL-28 melanoma = system: SK-MEL-28 melanoma

Measured: growth

COc1ccc2[nH]c(O)c(N=Nc3nc(-c4ccc(Cl)cc4)cs3)c2c1
active: HCT-15 colon -53.3% | HT29 colon -18.4% | SNB-75 CNS -66.9% | U251 CNS -75.6% | PC-3 prostate -10.5% | SK-MEL-5 melanoma 8.45% | UACC-62 melanoma -32.3% | LOX IMVI melanoma -54.9% | SK-MEL-28 melanoma -24.2%
inactive: SNB-19 CNS 24.1%

NS(=O)(=O)c1ccc(Nc2nc(N/N=C/c3cc(Br)c(O)c(Br)c3)nc(Nc3ccccc3)n2)cc1
inactive: HCT-15 colon 80.5% | HT29 colon 32.1% | SNB-75 CNS 25.7% | SNB-19 CNS 14.9% | U251 CNS 27.6% | PC-3 prostate 57.7% | SK-MEL-28 melanoma 34.4%
active: SK-MEL-5 melanoma -26.6% | UACC-62 melanoma -26.6% | LOX IMVI melanoma -23.5%

O=C(N/N=C/c1ccc(Br)o1)c1[nH]c2ccc(Br)cc2c1-c1ccccc1
active: HCT-15 colon -6.94% | HT29 colon -46.2% | SNB-75 CNS -18.3% | SNB-19 CNS 0.0073% | U251 CNS -75.3% | PC-3 prostate 7.74% | SK-MEL-5 melanoma -78.5% | UACC-62 melanoma 5.43% | LOX IMVI melanoma -62.8% | SK-MEL-28 melanoma -20.9%

CCCN(CCC)S(=O)(=O)c1ccc(C(=O)O)cc1.CCCN(CCC)S(=O)(=O)c1ccc(C(=O)O)cc1.[Cl][Pt+2][Cl].[NH2-].[NH2-]
active: SNB-75 CNS 1.96% | U251 CNS -27.5% | SK-MEL-5 melanoma -91.2% | UACC-62 melanoma -90.2% | LOX IMVI melanoma -9.75% | SK-MEL-28 melanoma 1.28%
inactive: HCT-15 colon 87.8% | HT29 colon 42% | SNB-19 CNS 26.7% | PC-3 prostate 39.7%

Cc1ccc(C(=O)Nc2cc(-n3cnc(F)c3)cc(C(F)(F)F)c2)cc1C#Cc1cnc2cccnn12
inactive: HCT-15 colon 36.2% | HT29 colon 35.4% | SNB-75 CNS 132% | SNB-19 CNS 106% | U251 CNS 83.7% | PC-3 prostate 89.8% | SK-MEL-5 melanoma 38.3% | UACC-62 melanoma 26% | LOX IMVI melanoma 22% | SK-MEL-28 melanoma 29.3%

COc1ccc2[nH]cc(-c3cc4nc(-c5cn(C)c6ncc(Br)cc56)cc(N)n4n3)c2c1
active: HCT-15 colon -70.5% | HT29 colon -76.1% | SNB-75 CNS -56.9% | SNB-19 CNS -29.4% | U251 CNS -76.1% | PC-3 prostate -39.5% | SK-MEL-5 melanoma -88.3% | UACC-62 melanoma -82.5% | LOX IMVI melanoma -97.9% | SK-MEL-28 melanoma -92.4%

O=C(c1ccc(Cl)cc1)C1[C@H](c2ccccc2Cl)[C@@H](c2ccccc2)NC12C(=O)Nc1ccccc12 (stereo not given in full)
active: HCT-15 colon -25.8% | HT29 colon -71.7% | SNB-75 CNS -4.03% | SNB-19 CNS 7.09% | U251 CNS -26.4% | PC-3 prostate -3.66% | SK-MEL-5 melanoma -97.1% | UACC-62 melanoma -73.3% | LOX IMVI melanoma -97.9% | SK-MEL-28 melanoma -57.3%

Cc1ccc(NC(=O)N/N=C/c2c[nH]c3ccccc23)c(C)c1
active: HCT-15 colon 9.06% | HT29 colon -35.4% | U251 CNS 9.2% | SK-MEL-5 melanoma 5.42% | UACC-62 melanoma 8.67% | LOX IMVI melanoma -19%
inactive: SNB-75 CNS 14.5% | SNB-19 CNS 34.7% | PC-3 prostate 27.8% | SK-MEL-28 melanoma 47.8%

CCCCCCCCc1ccc(C(=O)Nc2cccc(O)c2)cc1
inactive: HCT-15 colon 47.4% | HT29 colon 78.7% | SNB-75 CNS 103% | SNB-19 CNS 83% | U251 CNS 77.5% | PC-3 prostate 52.4% | SK-MEL-5 melanoma 46.6% | UACC-62 melanoma 69.4% | LOX IMVI melanoma 64.7% | SK-MEL-28 melanoma 83.4%

COc1ccc(NC(=O)N/N=C/c2c[nH]c3ccccc23)cc1
inactive: HCT-15 colon 26.2% | SNB-75 CNS 19.6% | SNB-19 CNS 47.3% | U251 CNS 28.3% | PC-3 prostate 48.7% | SK-MEL-5 melanoma 20.5% | UACC-62 melanoma 25.5% | LOX IMVI melanoma 28% | SK-MEL-28 melanoma 67.9%
active: HT29 colon 2.49%

COc1ccc(N=Nc2c(N)nn3c(N)c(C#N)c(-c4ccccc4)nc23)cc1
inactive: HCT-15 colon 70.8% | HT29 colon 60.9% | SNB-19 CNS 27.1% | U251 CNS 21% | PC-3 prostate 28.2% | SK-MEL-5 melanoma 34.2% | UACC-62 melanoma 36.3% | LOX IMVI melanoma 54.9% | SK-MEL-28 melanoma 66.6%
active: SNB-75 CNS -15.8%

O=C(NNC(=S)NCCc1ccccc1)c1ccc(OCc2nc3ccc(Cl)cc3[nH]2)cc1
inactive: HCT-15 colon 66.9% | HT29 colon 100% | SNB-75 CNS 128% | SNB-19 CNS 75.6% | U251 CNS 88.2% | PC-3 prostate 67.1% | SK-MEL-5 melanoma 41.6% | UACC-62 melanoma 63.3% | LOX IMVI melanoma 80.4% | SK-MEL-28 melanoma 101%

Nc1cc(-c2c[nH]c3ccc(Cl)cc23)nc2cc(-c3c[nH]c4ccccc34)nn12
active: HCT-15 colon -87.1% | HT29 colon -59.7% | SNB-19 CNS -59.5% | U251 CNS -74.4% | PC-3 prostate -12% | SK-MEL-5 melanoma -87% | UACC-62 melanoma -82.7% | LOX IMVI melanoma -94.6% | SK-MEL-28 melanoma -66.9%
inactive: SNB-75 CNS 19.4%

O=CNc1cccc(-n2cnc3cc(-c4ccc(O)cc4)ccc32)c1
inactive: HCT-15 colon 15.5% | HT29 colon 22.7% | SNB-75 CNS 21.4% | SNB-19 CNS 43.3% | U251 CNS 25.4% | PC-3 prostate 49% | SK-MEL-5 melanoma 35.6% | UACC-62 melanoma 38.2% | LOX IMVI melanoma 21.2% | SK-MEL-28 melanoma 56.2%

Cc1ccc(Cl)cc1NC(=O)N/C(N)=N/c1nc2ccccc2s1
inactive: SNB-19 CNS 12.5% | SK-MEL-28 melanoma 19.6%
active: HCT-15 colon -22.4% | HT29 colon -69.5% | SNB-75 CNS -4.17% | U251 CNS -43.8% | PC-3 prostate 2.99% | SK-MEL-5 melanoma -56.9% | UACC-62 melanoma -11.4% | LOX IMVI melanoma -83.3%

Fc1ccc(N2CC(Cn3c(C(F)(F)F)cc4c(Cl)ncnc43)C2)c(F)c1
inactive: SNB-75 CNS 24.6% | SK-MEL-5 melanoma 88.9%
active: HCT-15 colon -76.5% | HT29 colon -59.4% | SNB-19 CNS -39.1% | U251 CNS -26.6% | PC-3 prostate 0.119% | UACC-62 melanoma 6.55% | LOX IMVI melanoma -93.6% | SK-MEL-28 melanoma -89.8%

COc1ccc(-c2cc(C(=O)OCc3ccc(Br)cc3)nn2-c2ccc(S(C)(=O)=O)cc2)cc1OC
inactive: HCT-15 colon 73.3% | HT29 colon 87.3% | SNB-75 CNS 60.5% | SNB-19 CNS 84.6% | U251 CNS 86.1% | PC-3 prostate 72.1% | SK-MEL-5 melanoma 77.5% | UACC-62 melanoma 72.6% | LOX IMVI melanoma 75.3% | SK-MEL-28 melanoma 102%

Reference: PubChem BioAssay (NCI)
